Results: PubChem BioAssay (NCATS)
Several values for one entry are separate records, joined by “and”; a condition that tells them apart may be missing. Identical values can stand only once. Inconclusive results are not listed. Activity calls are given as the source filed them. Calls come from the whole dose curve; as a rule, active = well fitted activation curve with a large enough effect; inconclusive = small, poorly fitted or top-dose-only effect; inactive = no such curve, though single readings can be large or run the other way. Positions of bridges follow the written chain, without caps; N, C: chain ends. Non-standard residues stand in square brackets, D forms with d. Residues, ends and D or L forms follow the SMILES beside them. *: point of attachment. X1 = CCC(C)C(N)C1=NC(C(=O)*)CS1; dOrn = NCCC[C@@H](N)C(=O)O
Potency is the fitted concentration of half-maximal effect.

Each compound was assayed against Cellular tumor antigen p53 (Homo sapiens) (UniProt P04637) (assay: Primary qHTS for small molecule compounds that upregulate eGFP-tagged delta133p53alpha (in N-terminal) cells. (AID 2060322; note: nearly all actives have a fitted effect of over 75% in size;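 for activation: series mostly up to about 56 µM; 0% = DMSO vehicle and 100% = reference activator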)). Conditions: NCI-H358 eGFP-delta133p53alpha fluorescence, 24 h; activation: active compounds read high.
Chain of Cellular tumor antigen p53 (Homo sapiens) (P04637 whole entry, looked up): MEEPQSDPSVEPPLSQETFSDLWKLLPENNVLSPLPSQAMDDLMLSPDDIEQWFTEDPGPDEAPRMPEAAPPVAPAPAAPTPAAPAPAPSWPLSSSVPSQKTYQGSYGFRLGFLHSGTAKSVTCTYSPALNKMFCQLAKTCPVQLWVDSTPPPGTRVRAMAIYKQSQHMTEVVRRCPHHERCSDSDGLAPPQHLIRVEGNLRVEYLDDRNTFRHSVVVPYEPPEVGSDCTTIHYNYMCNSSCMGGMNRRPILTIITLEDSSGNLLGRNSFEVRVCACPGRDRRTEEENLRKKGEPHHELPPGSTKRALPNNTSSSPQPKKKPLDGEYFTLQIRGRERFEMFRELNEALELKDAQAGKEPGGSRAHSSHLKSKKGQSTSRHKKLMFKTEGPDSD
In short: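 NCI-H358 cells pre-induced 24 h with 10 ng/ml doxycycline to express N-terminal eGFP-delta133p53alpha, then dosed 24 h at 37C without doxycycline; fixed, Hoechst-stained, GFP intensity by laser scanning cytometry, normalized to DMSO (0%) and 57.5 uM 5-azacytidine (100%).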
In the case of COc1cccc2cc(-c3nc(C4CCC(C(=O)O)CC4)n4ncnc(N)c34)[nH]c12 (stereo not given), the activation is reported as 12.5% (inactive) and 16.7% (inactive).
Cc1cc2ncc(C(=O)NCC(C)(C)NCC(=O)N3CCC[C@H]3C#N)cn2n1 was tested, and the activation was -6.33% (inactive).
With CC(=O)NC(C)c1cnc(-c2cnc(Oc3ccc(OC(C)C)cc3)s2)s1 (stereo not given) the activation was -20% (inactive).
With CC(=O)Nc1sc2c(c1-c1nc3ccccc3s1)CNC2 the Potency was 26900 nM (active).
In the case of COc1ccc2c(c1O)OC[C@H]1c3ccc(O)cc3O[C@@H]21, the activation is reported as -14.5% (inactive).
With CC1(C)CC(=O)c2c(C(F)(F)F)nn(-c3ccc(C(N)=O)c(NC4CCC(OC(=O)CN)CC4)c3)c2C1 (stereo not given) the activation was 38.8% (inactive) and -1.67% (inactive).
For COCCN(C(=O)c1cc(OC)c(OC)c(OC)c1)c1nc(-c2ccccc2)cs1, the activation was 19.1% (inactive).
For COC(=O)N1CCN(Cc2cccc(NC(=O)Nc3ccc(C)nc3)c2F)CC1, the activation was 4.35% (inactive) and -6.68% (inactive).
In the case of CC(C)(C)Nc1nc(Nc2ccc(C(N)=O)cc2)cc(N)c1C#N, the activation is reported as 11% (inactive).
COC(=O)c1ccc(O[C@@H]2O[C@H](CO)[C@@H](O)[C@H](O)[C@H]2O)c(OC)c1 was tested, and the activation was -13.4% (inactive).
For Cc1nnc(-c2sc(NC(=O)[C@H](C(C)C)n3c(=O)[nH]c4ccccc4c3=O)nc2C)o1, the activation was -7.64% (inactive).
In the case of O=C(C1CCCCC1)N(CCN1CCN(c2ccccc2O)CC1)c1ccccn1, the activation is reported as -3.34% (inactive).
With Cc1csc2c(N[C@@H](C)CN3CCN(S(=O)(=O)c4ccc(Cl)c(Cl)c4)CC3)ncnc12 the activation was -2.86% (inactive).
For O=C(O)c1cnn(-c2nc3cc(OC(F)(F)F)c(Cl)cc3[nH]2)c1, the activation was -9.67% (inactive).
With CCC(C)C(N)C1=NC(C(=O)N[C@@H](CC(C)C)C(=O)N[C@H](CCC(=O)O)C(=O)N[C@H](C(=O)N[C@H]2CCCCNC(=O)[C@H](CC(N)=O)NC(=O)[C@@H](CC(=O)O)NC(=O)[C@H](Cc3cnc[nH]3)NC(=O)[C@@H](Cc3ccccc3)NC(=O)[C@H]([C@@H](C)CC)NC(=O)[C@@H](CCCN)NC2=O)[C@@H](C)CC)CS1 (stereo not given in full) (X1-L[dE]IK[dOrn]I[dF]H[dD]N; lactam 4-C) the activation was -3.34% (inactive) and -0.955% (inactive).
With CCOC(=O)c1cccc(CNc2ccc(N(C)C(=O)Nc3ccccc3)cc2)c1 the activation was -12.9% (inactive).
Cc1ncc(-c2ccnc(Nc3ccc(S(C)(=O)=O)cc3)n2)n1C(C)C was tested, and the Potency was 3.06 µM (active) and 2.69 µM (active).
With COc1ccc(CCO[C@@H]2CCCC[C@H]2N2CC[C@@H](O)C2)cc1OC the activation was -0.477% (inactive).
C[C@@H]1CN(Cc2ncccn2)C[C@H]1c1nc2c(cnn2C2CCOCC2)c(=O)[nH]1 was tested, and the activation was 0.955% (inactive).
For O=C(Nc1ccccc1)N1CCN(Cc2ccc3ccccc3n2)CC1, the activation was 8.59% (inactive).
With O=C(CCCCCCC(=O)Nc1ccccc1)NO the activation was 17.7% (inactive) and 26.7% (inactive).
COc1cc(C(O)C2COC(c3ccc(OC4OC(CO)C(O)C(O)C4O)c(OC)c3)C2CO)ccc1O (stereo not given) was tested, and the activation was -10.7% (inactive).
In the case of Cn1cnc(-c2nccc3c(=O)[nH]c(OCCCC(F)(F)F)nc23)c1, the activation is reported as -13.4% (inactive).
In the case of N[C@@H](CCNCc1ccc(Cl)cc1)C(=O)N1CCCCC1, the activation is reported as 1.91% (inactive).
With CN(C)c1ccc(C2O[C@@H](c3ccccc3)C[C@H](c3ccccc3)O2)cc1 (stereo not given in full) the activation was -3.34% (inactive).
For COc1cc(/C=C/C(=O)OCC2OC(OC3(CO)OC(CO)C(O)C3O)C(O)C(O)C2O)ccc1O (stereo not given), the activation was 10.7% (inactive).
With CCCN1CCC=C(c2cc(-c3ccc(C)cc3)no2)C1 the activation was 2.86% (inactive).
With CCCCNC(=O)[C@@H]1Cc2ccccc2N1C(=O)[C@@H](N)CC the activation was -9.55% (inactive).
With Nc1ccccc1NC(=O)c1ccc(CNC(=O)OCc2cccnc2)cc1 the activation was 3.28% (inactive).
In the case of COc1cc(Nc2ncc(F)c(Nc3ccc4c(n3)NC(=O)C(C)(C)O4)n2)cc(OC)c1OC, the activation is reported as 7.29% (inactive).
For CC[C@H](CO)Nc1nc(NCc2ccc(-c3ccccn3)cc2)c2ncn(C(C)C)c2n1, the Potency was 536 nM (active).
For O=C(CN1C2=NCCN2c2ccccc21)c1ccc(-c2ccccc2)cc1, the activation was 7.16% (inactive).
Cc1ccccc1C#Cc1ccc(CCC(=O)O)cc1 was tested, and the activation was 4.3% (inactive).
With CN(C)c1ccc2c(c1)OC(N)=C(C#N)C2c1cccc(C(F)(F)F)c1 (stereo not given) the Potency was 953 nM (active).
With CC(C)C[C@H](NC(=O)[C@@H](NC(=O)c1cccc(-c2ccccc2)n1)[C@@H](C)O)B(O)O the Potency was 385 nM (active) and 16.9 µM (active).
For O=C1CC(c2ccc([N+](=O)[O-])cc2)=NN1c1ccccc1, the activation was -8.93% (inactive).
In the case of CCCN(CCN1CCN(c2ccccc2OC)CC1)C1CCc2ncsc2C1 (stereo not given), the activation is reported as -3.57% (inactive).
With COc1ccnc(CCc2nc3ncccc3[nH]2)c1 the activation was -5.73% (inactive).
With CN(C)C(=O)Nc1cccc(-c2ccc(N(C)C)cc2)c1 the activation was -14.8% (inactive).
With COc1ccc(-c2cc3onc(-c4ccncc4)c3c(=O)n2C)cc1 the activation was -6.68% (inactive).
